Compounds with a hit are over-represented: about 2.9% of the library has one in this group of screens.
PME-1 primary: blocks human protein phosphatase methylesterase 1; Q9Y570; inhibition, % at 5.9 µM; recombinant PME-1, FP-Rh probe fluorescence polarization; 320,000 compounds, 0.53% hits; AID 2130;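 active = inhibition above the campaign mean of all compounds plus 3 SD, cut at about 26% in these data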;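 also: competitive labeling of PME-1 active site by serine hydrolase directed probe; 0% = PME-1 with DMSO and 100% = wells lacking PME-1 enzyme; inhibitors block probe labeling so polarization falls and inhibition rises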
Target sequence (Q9Y570 whole entry, looked up): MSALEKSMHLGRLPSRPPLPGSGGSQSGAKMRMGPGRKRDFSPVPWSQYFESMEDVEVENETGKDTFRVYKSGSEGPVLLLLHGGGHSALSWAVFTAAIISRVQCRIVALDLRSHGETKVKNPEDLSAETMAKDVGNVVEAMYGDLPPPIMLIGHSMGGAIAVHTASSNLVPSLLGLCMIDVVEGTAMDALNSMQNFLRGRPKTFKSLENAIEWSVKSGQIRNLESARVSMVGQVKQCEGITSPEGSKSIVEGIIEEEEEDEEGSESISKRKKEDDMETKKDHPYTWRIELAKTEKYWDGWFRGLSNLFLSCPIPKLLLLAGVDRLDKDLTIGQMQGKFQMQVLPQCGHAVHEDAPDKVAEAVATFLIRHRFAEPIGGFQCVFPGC
PAFAH1B2 inh: PAFAH1B2 (human) inhibition | recombinant PAFAH1B2, FP-rhodamine activity probe, fluorescence polarization | inhibition, % at 3.39 µM | 340,000 compounds, 1.2% hits | AID 492953;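 active = inhibition above the mean of all tested compounds plus 3 SD, cut at about 24% in these data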;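 also: 0% = enzyme with DMSO and 100% = wells lacking PAFAH1B2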
Target sequence (P68402 whole entry, looked up): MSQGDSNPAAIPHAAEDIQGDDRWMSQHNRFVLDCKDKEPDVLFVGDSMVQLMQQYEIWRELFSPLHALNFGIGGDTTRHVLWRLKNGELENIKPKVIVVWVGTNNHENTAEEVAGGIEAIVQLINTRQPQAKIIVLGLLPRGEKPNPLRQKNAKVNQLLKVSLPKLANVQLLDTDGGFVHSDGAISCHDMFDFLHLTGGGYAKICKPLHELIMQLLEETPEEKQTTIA
PAFAH2 inh: PAFAH2 (human) inhibition | Q99487 | recombinant PAFAH2, FP-rhodamine activity probe, fluorescence polarization | inhibition, % at 3.39 µM | 340,000 compounds, 0.99% hits | AID 492956;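 active = inhibition above the mean over all tested compounds plus 3 SD, cut at about 30% in these data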;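 also: inhibitors block probe labeling of enzyme so polarization drops; 0% = enzyme with DMSO and 100% = wells lacking PAFAH2 protein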
pPAFAH FP inh: inhibitors of human plasma PAF acetylhydrolase (pPAFAH); recombinant pPAFAH, FP-rhodamine probe fluorescence polarization; inhibition, % at 3.39 µM; 330,000 compounds, 1.5% hits; AID 463082;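 active = inhibition above the mean inhibition across the screen plus 3 SD, cut at about 25% in these data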;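 also: inhibitors block binding of the rhodamine activity-based probe so polarization drops; 0% = enzyme with DMSO and 100% = wells lacking pPAFAH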
Fam108B inh: counter-screen for RBBP9 inhibitors: inhibitors of mouse Fam108B. 300,000 compounds, 0.33% hits. AID 1947. recombinant Fam108B, FP-Rh probe fluorescence polarization. inhibition, % at 9.51 µM;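 active = inhibition above the screen mean inhibition plus 3 SD, computed separately per campaign, cut at about 18% in these data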;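 also: inhibitors lower polarization as less probe binds the enzyme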
PAFAH1B3 FP inh: blocks human PAF acetylhydrolase 1B catalytic subunit 3 | Q15102 | recombinant PAFAH1B3, FP-rhodamine probe, fluorescence polarization | inhibition, % at 3.39 µM | 340,000 compounds, 0.28% hits | AID 492972;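 active = inhibition above the screen-wide average of all tested compounds plus 3 SD, cut at about 25% in these data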;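 also: 0% = enzyme with DMSO only and 100% = wells lacking PAFAH1B3 protein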
pPAFAH FP conf: pPAFAH (human) inhibition, confirmed | recombinant pPAFAH, FP-Rh probe fluorescence polarization | shares compounds with pPAFAH FP inh | inhibition, % at 3.39 µM | 2,300 compounds, 72% hits;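 active = mean inhibition of the triplicate above the hit cutoff set for the earlier primary screen, cut at about 25% in these data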;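 also: 0% = enzyme with DMSO and 100% = wells lacking pPAFAH enzyme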
The depositor's hits bear a star; . = not tested or not shown.

SMILES	PME-1 primary	PAFAH1B2 inh	PAFAH2 inh	pPAFAH FP inh	Fam108B inh	PAFAH1B3 FP inh	pPAFAH FP conf
c1ccc(CSc2nnc(-c3ccco3)n2Cc2ccco2)cc1	4	5	8	10	-2	0	.
COc1ccc(Cl)cc1C(=O)NNC(=O)c1[nH]c(C)c(C(C)=O)c1C	.	-2	5	54*	.	10	7
CCCCN(C(=O)c1cccc(N2C(=O)c3ccccc3C2=O)c1)c1c(N)n(CC(C)C)c(=O)[nH]c1=O	-6	0	-1	-4	.	14	.
CCNc1ccc(Br)cc(C(=O)/C=C/c2c(Cl)cccc2Cl)c1=O	13	1	36*	44*	18	6	28*
Cn1cccc1/C=N/NC(=O)c1cc2ccccc2cc1O	23	12	5	51*	5	21	9
O=C(c1ccccc1F)N(Cc1ccc2c(c1)OCO2)Cc1cc2cc3c(cc2n2nnnc12)OCO3	-1	1	-3	3	2	-2	.
CN(c1ccccc1)S(=O)(=O)c1cccc(C(=O)OCC(=O)NCc2ccccc2)c1	.	7	26	17	.	9	.
O=C(O)c1ccc(N/N=C/c2cn(Cc3ccccc3F)c3ccccc23)cc1	29*	8	10	46*	17	14	63*
CC(C)=CCC/C(C)=C/CNC(=O)C[C@H]1C[C@H](C(=O)N2CCCCC2)[C@@]2(C)c3[nH]c4cc(-c5ccco5)ccc4c3CCN2C1=O	.	1	8	41*	.	5	23
CCCCc1oc2ccccc2c1C(=O)c1cc(I)c(OCCN(CC)CC)c(I)c1	2	-4	4	3	1	6	.
O=C(Cc1ccccc1)N1O[C@H]2C=C[C@@H]1CC2	.	6	2	9	.	9	.
O=[N+]([O-])c1ccc(S(=O)(=O)NCCCc2ccccc2)cc1	-2	.	.	3	-1	.	.
COc1cc(/C=C2/C(=N)N3C(=NC2=O)SN=C3S(=O)(=O)C(C)C)ccc1OC(=O)c1ccco1	-7	10	5	6	-2	6	.
O=[N+]([O-])c1ccccc1N/N=C/c1cccc(O)c1O	3	-2	2	50*	8	0	14
CC(=O)Nc1ccc(S(=O)(=O)N2CCC(NC(=O)C(Cc3cccc(F)c3)NC(C)=O)CC2)cc1 (stereo not given)	-4	5	-9	-4	6	-1	.
O=C1CCCC2=C1C(c1ccc(O)c(O)c1)Nc1ccc3ccccc3c12 (stereo not given)	-1	6	5	36*	-3	3	31*
O=[N+]([O-])c1ccc(N/N=C/c2cccc(O)c2O)c(S(=O)(=O)N2CCOCC2)c1	31*	-8	-14	45*	-6	4	57*
O=C(CN1C(=O)c2ccccc2S1(=O)=O)NC1CCCCCC1	-8	6	4	-1	2	1	.
CCCCNC(=O)c1sc(=S)n2c1[nH]c(=O)c1ccc(C(=O)NCCc3ccc(OC)c(OC)c3)cc12	21	20	12	40*	11	18	42*
CC(C)Sc1nnc([C@H](C)NC(=O)OC(C)(C)C)o1	0	2	3	3	-2	2	.
COc1cccc(CN(CC(=O)NCc2ccc(F)cc2)C(=O)c2ccco2)c1	0	1	-3	5	-1	8	.
CCc1cc(=O)oc2cc(C)c(CN3CCCC(C)C3)c(O)c12 (stereo not given)	-7	-3	8	52*	-5	6	13
CCOC(=O)Cc1csc(NC(=O)C(C)c2ccc([N+](=O)[O-])cc2)n1 (stereo not given)	3	6	1	-1	0	13	.
Cc1ccc(Nc2ccc(N)cc2S(=O)(=O)O)cc1	-1	8	11	50*	8	7	5
O=C(N[C@H]1C/C=C\C[C@@H](CC(=O)N(CCO)Cc2ccccc2)C(=O)N[C@H](Cc2c[nH]c3ccccc23)COC1=O)OCC1c2ccccc2-c2ccccc21	.	3	8	13	.	-2	.
SMILES	PME-1 primary	PAFAH1B2 inh	PAFAH2 inh	pPAFAH FP inh	Fam108B inh	PAFAH1B3 FP inh	pPAFAH FP conf
O=C(O)c1ccc(N2C(=O)/C(=C/C=C/c3ccccc3)SC2=S)cc1	-7	-6	4	8	-7	-1	.
O=C(COC(=O)c1ccccc1NS(=O)(=O)c1cc([N+](=O)[O-])ccc1Cl)c1ccccc1	0	.	.	1	2	.	.
Cc1ccc(NC(=O)COC(=O)c2ccc(-n3cnnn3)cc2)c(Br)c1	-6	-1	10	1	.	-7	.
O=C(O)CCCn1cc(NC(=O)COc2ccc([N+](=O)[O-])cc2)cn1	-5	2	2	2	-1	0	.
CCCCN1CC(O)=C(c2nc(-c3ccc(Cl)cc3)cs2)C1=N	-2	5	14	10	3	9	.
Cc1nc2ccc(F)cc2cc1C(=O)Nc1ccc(Cl)c(Cl)c1	-7	0	-10	42*	-8	-6	2
O=C(Nc1ccccc1)C1=C[C@@H](c2ccc(Br)cc2)C[C@@H](OCc2ccc(CO)cc2)O1	-15	-1	-7	-1	-11	5	.
COc1cc(C(=O)N/N=C(\Cc2ncc[nH]2)c2ccccc2)cc(OC)c1OC	2	-4	3	0	0	0	.
CNC(=O)C1CC(=O)N(c2ccc(OCC(=O)N3CCCC3)cc2)C1 (stereo not given)	0	1	-1	-3	0	6	.
N#Cc1c(-c2cccc(Br)c2)cc(-c2ccco2)[nH]c1=O	-1	5	23	45*	-3	7	32*
O=S(=O)(NCC(c1ccc2c(c1)OCO2)N1CCOCC1)c1ccc(F)cc1 (stereo not given)	-6	3	-2	5	7	1	.
Cc1c(OCC(=O)NCC(O)c2ccccc2)ccc2c(-c3ccccc3)cc(=O)oc12 (stereo not given)	4	-1	1	4	-3	-5	.
Cc1ccc(-n2c(CCC(=O)O)ccc2-c2cccs2)cc1	-2	7	7	51*	-1	3	13
CCOc1cc(-c2cc(-c3ccc(C)cc3)nc(N)c2C#N)ccc1O	-10	3	-9	10	7	2	.
CNc1ccc(Br)cc(C(=O)/C=C/c2ccc(Cl)cc2Cl)c1=O	11	4	30*	51*	10	4	36*
CCCc1ccc(C(C)NC(=S)NCc2ccc(F)cc2)cc1 (stereo not given)	-3	15	-7	4	-10	5	.
COc1ccc(C(=O)NCCS(=O)(=O)NCc2ccc3c(c2)OCO3)cc1	-4	2	11	39*	1	3	-3
O=c1oc2ccccc2c2oc3cc(O)c(O)cc3c12	3	-1	34*	73*	16	9	81*
CCCCCCCCCCCCCCCC[n+]1cccc2ccccc21	9	-8	-3	57*	13	-1	33*
COc1ccc(CCNC(=O)Cc2ccc(NC3=NC4CS(=O)(=O)CC4S3)cc2)c(OC)c1 (stereo not given)	-4	4	3	36*	-1	5	1
